From PubChem BioAssay AID1159580 (chemical genetic matrix, 2015)
The whole screen tested about 5,500 compounds, of which about 2,000 (36%) were called active. Inconclusive results (about 18%) are left out. Cut-off read from the data, not from the text of the source: active = normalized growth mostly below about 0.91 (no sharp cut-off); inconclusive = no clear call, values can overlap the other calls; inactive = mostly above about 0.92. Some of the results follow.

Assay: chemical genetic growth profiling, strain panel (AID 1159580);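 note: tested at 20 µM; growth read once vehicle control cultures reached saturation at 30 °C; 1 = growth at the plate median or of vehicle wells; lower values mean less growth of the strain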
Conditions: growth OD

Measured: normalized growth

c1ccc(OCCOc2ccccn2)nc1
inactive: S. cerevisiae deletion strains, locus YAL013W, strain DEP1, active compounds read low 1.03 | S. cerevisiae deletion strains, locus YBR229C, strain ROT2, active compounds read low 0.999 | S. cerevisiae deletion strains, locus YCL061C, strain MRC1, active compounds read low 0.992 | S. cerevisiae deletion strains, locus YDL101C, strain DUN1, active compounds read low 1.01 | S. cerevisiae deletion strains, locus YDL134C, strain PPH21, active compounds read low 0.994 | S. cerevisiae deletion strains, locus YDR150W, strain NUM1, active compounds read low 0.972 | S. cerevisiae deletion strains, locus YEL061C, strain CIN8, active compounds read low 1 | S. cerevisiae deletion strains, locus YGR078C, strain PAC10, active compounds read low 1 | S. cerevisiae deletion strains, locus YHR030C, strain SLT2, active compounds read low 1.06 | S. cerevisiae deletion strains, locus YHR087W, strain rtc3, active compounds read low 0.992 | S. cerevisiae deletion strains, locus YJR043C, strain POL32, active compounds read low 0.995 | S. cerevisiae deletion strains, locus YJR075W, strain HOC1, active compounds read low 1 | S. cerevisiae deletion strains, locus YKL190W, strain CNB1, active compounds read low 0.998 | S. cerevisiae deletion strains, locus YLR039C, strain RIC1, active compounds read low 0.999 | S. cerevisiae deletion strains, locus YLR058C, strain SHM2 (second series), active compounds read low 0.996 | S. cerevisiae deletion strains, locus YLR085C, strain ARP6, active compounds read low 1 | S. cerevisiae deletion strains, locus YLR262C, strain YPT6, active compounds read low 1.05 | S. cerevisiae deletion strains, locus YML094W, strain GIM5, active compounds read low 1.01 | S. cerevisiae deletion strains, locus YMR219W, strain ESC1, active compounds read low 1.01 | S. cerevisiae deletion strains, locus YMR263W, strain SAP30, active compounds read low 0.985 | S. cerevisiae deletion strains, locus YMR307W, strain GAS1, active compounds read low 0.959 | S. cerevisiae deletion strains, locus YNL128W, strain TEP1, active compounds read low 1 | S. cerevisiae deletion strains, locus YNL153C, strain GIM3, active compounds read low 0.997 | S. cerevisiae deletion strains, locus YNL298W, strain CLA4 (second series), active compounds read low 0.978 | S. cerevisiae deletion strains, locus YNL322C, strain KRE1, active compounds read low 1.01 | S. cerevisiae deletion strains, locus YNR030W, strain Alg12, active compounds read low 1 | S. cerevisiae deletion strains, locus YPL055C, strain LGE1, active compounds read low 0.982 | S. cerevisiae deletion strains, locus YPL241C, strain CIN2, active compounds read low 0.988 | S. cerevisiae deletion strains, locus YPR135W, strain CTF4, active compounds read low 1.13 | S. cerevisiae strains, strain wild type, active compounds read low 1
